The source of these data is PubChem BioAssay (NCI).

SMILES strings stand for the structures. This is part of a sample that, as a whole, favours compounds with a hit. Of some 83,000 tested, about 20% had one in any assay.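 Method: cells in 96-well plates; compound added at one concentration; 48 h incubation; percent growth measured; values under 10 scored active.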 A number with no mark means an inactive call. Active and inactive are the calls of the source.

Some test systems named below: DU-145 prostate; K-562 leukemia; MALME-3M melanoma; MDA-MB-231 breast; RXF 393 renal; SF-268 CNS; SF-295 CNS; SF-539 CNS; UACC-257 melanoma; M14 melanoma.
Common to all, as to experiment: NCI-60 one-dose screen, 48 h (100 = growth as untreated, 0 = no growth, -100 = all killed)
Holding throughout (details): 10 µM unless noted

With `Cc1cc2cn3c4ccc(O)cc4[nH]c(=O)c3c2cc1C`, the growth was 3.48% (active) in the assay on DU-145 prostate; -36.8% (active) in the assay with K-562 leukemia; 16.4% in the assay with MALME-3M melanoma; -11.1% (active) with MDA-MB-231 breast; 38.1% in the assay with RXF 393 renal; 15.4% in the assay on SF-268 CNS. For the same compound, the growth was 9.25% (active) in the assay on SF-295 CNS, 12% with SF-539 CNS, 46.6% in the assay on UACC-257 melanoma and -19.4% (active) in the assay with M14 melanoma.

As for `O=C(O)CC1Cc2ccccc2C1C(=O)O` (stereo not given), the growth was 106% with DU-145 prostate; 91.5% with K-562 leukemia; 103% in the assay with MALME-3M melanoma; 105% in the assay on MDA-MB-231 breast; 105% in the assay on RXF 393 renal; 100% in the assay on SF-268 CNS. Moreover, the growth in the assay on SF-295 CNS was 100%; with SF-539 CNS, 99.1%; with UACC-257 melanoma it was 107%; in the assay on M14 melanoma, 95.9%.

Take `CCc1c(C)c2ccc(OCC(=O)N=Nc3c(O)[nH]c4ccccc34)c(C)c2oc1=O`: the growth in the assay on DU-145 prostate is 7.92% (active); in the assay with K-562 leukemia, 4.73% (active); with MALME-3M melanoma, 42.5%; in the assay with MDA-MB-231 breast, 0.841% (active); with RXF 393 renal it was 35.7%; in the assay on SF-268 CNS, 18.4%. Further, the growth is -9.71% (active) in the assay on SF-295 CNS, 85% with SF-539 CNS, 28.2% with UACC-257 melanoma and 3.57% (active) in the assay on M14 melanoma.

In the case of `CCCCCCCCCCCCc1ccc([N+](CC)(CC)CC)cc1`, the growth with DU-145 prostate was 58.8%; in the assay on K-562 leukemia, 16.3%; in the assay on MALME-3M melanoma, -11.1% (active); with MDA-MB-231 breast, 41.7%; in the assay with RXF 393 renal it was 45.8%; in the assay on SF-268 CNS, 47.8%. The growth was 48.9% in the assay with SF-295 CNS, 58.7% in the assay with SF-539 CNS, 13.6% in the assay on UACC-257 melanoma and 32.5% in the assay on M14 melanoma.

In the case of `CCCNC(=O)Oc1ccc(/C(=C(/C)Cc2ccc(OC)cc2)c2ccc(OCCN3CCCC3)cc2)cc1`, the growth in the assay on DU-145 prostate was 90.1%; in the assay on K-562 leukemia it was -11.5% (active); in the assay with MALME-3M melanoma it was 28.9%; in the assay with MDA-MB-231 breast, 57.6%; in the assay on RXF 393 renal, 70%; with SF-268 CNS it was 72.4%. Moreover, the growth in the assay on SF-295 CNS is 68.7%; in the assay with SF-539 CNS it was 77.8%; in the assay with UACC-257 melanoma, 73.5%; with M14 melanoma it was -52.9% (active).

With `O=C(Nc1ccccc1)Nc1ccc(Nc2ncnc3sc4c(c23)CCCC4)cc1`, the growth with DU-145 prostate is 109%; with K-562 leukemia it was 99.8%; with MALME-3M melanoma it was 102%; with MDA-MB-231 breast it was 91.7%; in the assay on RXF 393 renal, 102%; in the assay on SF-268 CNS, 100%. For the same compound, the growth with SF-295 CNS was 102%; with SF-539 CNS, 104%; in the assay with UACC-257 melanoma, 93.5%; in the assay on M14 melanoma, 103%.

In the case of `COc1ccc(-c2nc(SCC(C)C)nc(Nc3ccc(C(=O)O)cc3)c2C#N)cc1`, the growth in the assay on DU-145 prostate is 88.7%; with K-562 leukemia, 89%; in the assay with MALME-3M melanoma it was -57.7% (active); with MDA-MB-231 breast it was 109%; in the assay with RXF 393 renal it was 83.1%; in the assay with SF-268 CNS, 91%. The growth is 75.9% with SF-295 CNS, 97.1% in the assay with SF-539 CNS, 96.9% in the assay with UACC-257 melanoma and 93% with M14 melanoma.

In the case of `Oc1ccc(CN(Cc2ccc(C(F)(F)F)cc2)Cc2ccc(O)c3ncccc23)c2cccnc12`, the growth with DU-145 prostate was 24.1%; with K-562 leukemia it was 8.17% (active); in the assay with MALME-3M melanoma it was 23.7%; in the assay on MDA-MB-231 breast, 48.4%; in the assay with RXF 393 renal it was 11.2%; in the assay with SF-268 CNS, 25.6%. In addition, the growth with SF-295 CNS is 6.95% (active); in the assay with SF-539 CNS, 15.2%; with UACC-257 melanoma it was -27.7% (active); in the assay with M14 melanoma, 3.46% (active).

Regarding `COc1cc(-c2nn(-c3ccc(NC(=O)Nc4ccc(Cl)c(C(F)(F)F)c4)cc3)cc2-c2ccncc2)ccc1Cl`, the growth was 34% with DU-145 prostate; 13.2% with K-562 leukemia; 12.1% with MALME-3M melanoma; 7.76% (active) with MDA-MB-231 breast; -30.2% (active) in the assay with RXF 393 renal; 21.7% in the assay with SF-268 CNS. Further, the growth was -7.8% (active) in the assay on SF-295 CNS, 14.7% in the assay on SF-539 CNS, -3.17% (active) with UACC-257 melanoma and 1.7% (active) with M14 melanoma.

Turning to `Nc1nc2c(c3cnccc13)C(c1cccc(Br)c1)Cc1cnccc1-2` (stereo not given), the growth with DU-145 prostate was 11.4%; with K-562 leukemia it was 9.88% (active); with MALME-3M melanoma it was 36.1%; in the assay with MDA-MB-231 breast it was 4.34% (active); with RXF 393 renal it was 7.59% (active); in the assay on SF-268 CNS, 20.3%. For the same compound, the growth is 13.6% in the assay on SF-295 CNS, -15.9% (active) in the assay with SF-539 CNS, 55.5% in the assay with UACC-257 melanoma and -12.7% (active) in the assay on M14 melanoma.

With `CCCCCCC(C)N(CC(C)(C)O)C(=O)c1ccc([N+](=O)[O-])cc1` (stereo not given), the growth in the assay on DU-145 prostate is 101%; in the assay on K-562 leukemia, 85.1%; with MALME-3M melanoma, 95.8%; with MDA-MB-231 breast it was 106%; with RXF 393 renal, 100%; in the assay with SF-268 CNS it was 110%. In addition, the growth in the assay with SF-295 CNS was 88.6%; in the assay with SF-539 CNS it was 108%; in the assay on UACC-257 melanoma, 106%; in the assay on M14 melanoma, 93.4%.

Turning to `COC(=O)c1ccc2[nH]c(O)c(C(=Nc3ccc(N(C)C(=O)CN4CCN(C)CC4)cc3)c3ccc(CCO)cc3)c2c1`, the growth is 80.4% in the assay with DU-145 prostate; 8.34% (active) in the assay with K-562 leukemia; 19% in the assay on MALME-3M melanoma; 31.2% in the assay on MDA-MB-231 breast; 30% in the assay with RXF 393 renal; 29.6% with SF-268 CNS. The growth in the assay on SF-295 CNS was 93.2%; with SF-539 CNS it was 28%; in the assay with UACC-257 melanoma, 77.6%; with M14 melanoma it was 57.3%.

In the case of `CC1Cc2cc(F)ccc2-n2cccc21` (stereo not given), the growth with DU-145 prostate was 106%; in the assay with K-562 leukemia, 108%; with MALME-3M melanoma, 101%; in the assay with MDA-MB-231 breast it was 94%; in the assay with RXF 393 renal it was 136%; in the assay with SF-268 CNS, 110%. Moreover, the growth in the assay with SF-295 CNS is 104%; in the assay with SF-539 CNS it was 101%; with UACC-257 melanoma it was 101%; in the assay with M14 melanoma, 111%.

As for `O=C(NCCO)C(F)(F)F`, the growth in the assay with DU-145 prostate was 109%; with K-562 leukemia it was 105%; in the assay with MALME-3M melanoma it was 95.6%; in the assay on MDA-MB-231 breast, 107%; with RXF 393 renal it was 108%; with SF-268 CNS, 102%. Also, the growth was 95.5% in the assay on SF-295 CNS, 93.5% with SF-539 CNS, 99.3% in the assay with UACC-257 melanoma and 101% with M14 melanoma.
